Data on 47 sequences can be found in the supplement of paper PMC3545927.

In the assay the target is furin, P09958. Kind of assay: furin cleavage Z-score vs untreated control; higher = more cleavage, active = 3.5 or more, inactive = 1 or less, 8 variable residues between constant flanks. A digest of the protocol:
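Sequencing of released DNA, tagged with adapters by PCR, gave read counts used as abundance. That DNA was freed when purified furin cut N-terminally bead-bound 8-mer peptides fused to a cDNA oligonucleotide, in 0.01 ml reactions at 1:10 enzyme:substrate in 50 mM HEPES pH 7.5 with CaCl2 and NaCl, lasting 7.5, 15 or 30 min. The cleavage Z-score was the lowess-adjusted log count versus furin-free reactions, scaled by median absolute deviation.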

The other results are listed elsewhere or left out. The true hit rate is not given.

Sequence of furin, P09958 (P09958 whole entry, the tested form may be a part): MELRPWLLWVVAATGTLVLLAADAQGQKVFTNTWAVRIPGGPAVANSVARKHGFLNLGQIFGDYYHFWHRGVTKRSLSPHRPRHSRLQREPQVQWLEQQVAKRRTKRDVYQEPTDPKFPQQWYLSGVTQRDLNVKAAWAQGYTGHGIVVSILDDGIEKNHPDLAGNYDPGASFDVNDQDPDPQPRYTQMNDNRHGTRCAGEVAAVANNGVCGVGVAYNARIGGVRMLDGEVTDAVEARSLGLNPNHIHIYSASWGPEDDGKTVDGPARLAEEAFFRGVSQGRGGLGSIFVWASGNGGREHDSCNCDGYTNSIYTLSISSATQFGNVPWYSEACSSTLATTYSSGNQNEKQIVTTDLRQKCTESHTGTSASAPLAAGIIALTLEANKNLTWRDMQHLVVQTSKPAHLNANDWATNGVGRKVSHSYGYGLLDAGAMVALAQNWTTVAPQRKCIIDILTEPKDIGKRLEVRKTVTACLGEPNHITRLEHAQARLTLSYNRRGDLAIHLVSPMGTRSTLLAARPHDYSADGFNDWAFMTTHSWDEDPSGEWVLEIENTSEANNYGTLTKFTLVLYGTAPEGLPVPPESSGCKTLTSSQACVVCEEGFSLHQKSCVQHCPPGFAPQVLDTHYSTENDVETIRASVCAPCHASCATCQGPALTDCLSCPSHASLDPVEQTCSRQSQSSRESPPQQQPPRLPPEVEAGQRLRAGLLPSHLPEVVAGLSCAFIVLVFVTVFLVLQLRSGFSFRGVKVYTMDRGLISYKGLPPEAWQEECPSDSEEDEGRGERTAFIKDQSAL

B1: HC1658 (peptide)
chain: CACLLLLAAGAGNASASA
On to B1, for which the “furin cleavage Z-score” value runs as follows: (7.5 min) -0.897 (inactive); (15 min) -1.64 (inactive); (30 min) -0.912 (inactive).

B2: HC2120 (peptide)
chain: CACDVVCCSMAGNASASA
As to B2, the “furin cleavage Z-score” value runs as follows: (7.5 min) -0.0436 (inactive); (15 min) -0.677 (inactive); (30 min) -0.296 (inactive).

B3: HC1941 (peptide)
chain: CATTPCSGSNAGNASASA
As for B3, the “furin cleavage Z-score” value is -1.17 (inactive) (7.5 min), -0.013 (inactive) (15 min) and -0.852 (inactive) (30 min).

B4: HC161 (peptide)
chain: CAMSTNPKPQAGNASASA
B4: the “furin cleavage Z-score” value is 0.554 (inactive) (7.5 min), -0.264 (inactive) (15 min) and -0.709 (inactive) (30 min).

B5: HC491 (peptide)
chain: CAELSPLLLTAGNASASA
Turning to B5, the “furin cleavage Z-score” value is -1.56 (inactive) (7.5 min), -0.594 (inactive) (15 min) and 0.347 (inactive) (30 min).

B6: HC2492 (peptide)
chain: CASEPCSAHLAGNASASA
In the case of B6, the “furin cleavage Z-score” value was -0.366 (inactive) (7.5 min), -0.474 (inactive) (15 min) and -0.0579 (inactive) (30 min).

B7: FS-2426 (peptide)
chain: CARKTRFIIHAGNASASA
As for B7, the “furin cleavage Z-score” value reads like this: (7.5 min) 0.0934 (inactive); (15 min) -2.08 (inactive); (30 min) 0.575 (inactive).

B8: FS-2567 (peptide)
chain: CARKRRNTIHAGNASASA
B8: the “furin cleavage Z-score” value runs as follows: (7.5 min) 9.29 (active); (15 min) 10.7 (active); (30 min) 9.63 (active).

B9: FS-2701 (peptide)
chain: CARKRRQTGQAGNASASA
Turning to B9, the “furin cleavage Z-score” value (7.5 min) is 9.83 (active), the “furin cleavage Z-score” value (15 min) is 11.9 (active) and the “furin cleavage Z-score” value (30 min) was 7.6 (active).

B10: FS-2654 (peptide)
chain: CARDSRSSERAGNASASA
In the case of B10, the “furin cleavage Z-score” value is -1.62 (inactive) (7.5 min), -0.417 (inactive) (15 min) and -0.301 (inactive) (30 min).

B11: FS-2448 (peptide)
chain: CARRARHPGQAGNASASA
Turning to B11, the “furin cleavage Z-score” value runs as follows: (7.5 min) 0.222 (inactive); (15 min) -1.48 (inactive); (30 min) -0.313 (inactive).

B12: FS-2854 (peptide)
chain: CAVHKRSAERAGNASASA
Take B12: the “furin cleavage Z-score” value (7.5 min) stood at 2.95, the “furin cleavage Z-score” value (15 min) is 4.06 (active) and the “furin cleavage Z-score” value (30 min) is 5.25 (active).

B13: FS-2347 (peptide)
chain: CARKRRETSQAGNASASA
For B13, the “furin cleavage Z-score” value is 13.9 (active) (7.5 min), 14.9 (active) (15 min) and 10.1 (active) (30 min).

B14: HC1638 (peptide)
chain: CAKLTPIAAAAGNASASA
As for B14, the “furin cleavage Z-score” value was -0.902 (inactive) (7.5 min), 0.513 (inactive) (15 min) and -0.874 (inactive) (30 min).

B15: FS-1905 (peptide)
chain: CARKRRDVMQAGNASASA
For B15, the “furin cleavage Z-score” value is 8.11 (active) (7.5 min), 9.14 (active) (15 min) and 9.14 (active) (30 min).

B16: FS-334 (peptide)
chain: CAGWSRARRDAGNASASA
Turning to B16, the “furin cleavage Z-score” value (7.5 min) is 9.99 (active), the “furin cleavage Z-score” value (15 min) is 12.4 (active) and the “furin cleavage Z-score” value (30 min) is 9.61 (active).

B17: FS-1913 (peptide)
chain: CARPRRPNGDAGNASASA
Take B17: the “furin cleavage Z-score” value by setting is: (7.5 min) -0.861 (inactive); (15 min) -0.812 (inactive); (30 min) 0.059 (inactive).

B18: FS-585 (peptide)
chain: CAENLRKRRDAGNASASA
Take B18: the “furin cleavage Z-score” value (7.5 min) was 13.3 (active), the “furin cleavage Z-score” value (15 min) is 14.1 (active) and the “furin cleavage Z-score” value (30 min) is 10.9 (active).

B19: FS-289 (peptide)
chain: CARPRRARRDAGNASASA
Regarding B19, the “furin cleavage Z-score” value (7.5 min) is 10.4 (active), the “furin cleavage Z-score” value (15 min) was 10.6 (active) and the “furin cleavage Z-score” value (30 min) was 7.54 (active).

B20: FS-722 (peptide)
chain: CASNCRHERDAGNASASA
With B20, the “furin cleavage Z-score” value runs as follows: (7.5 min) 1.11; (15 min) 0.623 (inactive); (30 min) 1.08.

B21: FS-653 (peptide)
chain: CAGAERKMRDAGNASASA
Regarding B21, the “furin cleavage Z-score” value (7.5 min) amounted to 2.56, the “furin cleavage Z-score” value (15 min) is 3.75 (active) and the “furin cleavage Z-score” value (30 min) is 3.61 (active).

B22: HC1284 (peptide)
chain: CAENKVVILDAGNASASA
With B22, the “furin cleavage Z-score” value is -1.51 (inactive) (7.5 min), 0.132 (inactive) (15 min) and -0.906 (inactive) (30 min).

B23: HC2156 (peptide)
chain: CAGVVTSTWVAGNASASA
Turning to B23, the “furin cleavage Z-score” value runs as follows: (7.5 min) 0.312 (inactive); (15 min) -0.173 (inactive); (30 min) -0.545 (inactive).

B24: HC1347 (peptide)
chain: CAPSGCPPDSAGNASASA
As to B24, the “furin cleavage Z-score” value (7.5 min) is 0.626 (inactive), the “furin cleavage Z-score” value (15 min) is 0.736 (inactive) and the “furin cleavage Z-score” value (30 min) is -1.37 (inactive).

B25: HC1393 (peptide)
chain: CAACQRQKKVAGNASASA
In the case of B25, the “furin cleavage Z-score” value by setting is: (7.5 min) 0.424 (inactive); (15 min) -0.843 (inactive); (30 min) -0.382 (inactive).

B26: HC348 (peptide)
chain: CALLLFAGVDAGNASASA
Consider B26, for which the “furin cleavage Z-score” value runs as follows: (7.5 min) -0.657 (inactive); (15 min) -0.224 (inactive); (30 min) -1.23 (inactive).

B27: FS-2737 (peptide)
chain: CARPERGARGAGNASASA
For B27, the “furin cleavage Z-score” value is, setting by setting: (7.5 min) -0.85 (inactive); (15 min) 0.79 (inactive); (30 min) 0.188 (inactive).

B28: FS-1362 (peptide)
chain: CALLTRARRDAGNASASA
As for B28, the “furin cleavage Z-score” value reads like this: (7.5 min) 10.7 (active); (15 min) 11.2 (active); (30 min) 8.73 (active).

B29: FS-3146 (peptide)
chain: CALLTRIPGFAGNASASA
As to B29, the “furin cleavage Z-score” value is -0.34 (inactive) (7.5 min), 0.0643 (inactive) (15 min) and -0.495 (inactive) (30 min).

B30: FS-1628 (peptide)
chain: CAEVDVQARDAGNASASA
As for B30, the “furin cleavage Z-score” value runs as follows: (7.5 min) -1.25 (inactive); (15 min) 0.00773 (inactive); (30 min) -1.04 (inactive).

B31: FS-1264 (peptide)
chain: CARPERGPRGAGNASASA
As to B31, the “furin cleavage Z-score” value runs as follows: (7.5 min) 1.01; (15 min) 0.671 (inactive); (30 min) 1.51.

B32: FS-3028 (peptide)
chain: CARPVRDCDDAGNASASA
On to B32, for which the “furin cleavage Z-score” value is 0.136 (inactive) (7.5 min), 1.92 (15 min) and 1.99 (30 min).

B33: FS-2739 (peptide)
chain: CARPMRPVGHAGNASASA
For B33, the “furin cleavage Z-score” value runs as follows: (7.5 min) -0.34 (inactive); (15 min) -0.708 (inactive); (30 min) 1.89.

B34: FS-1066 (peptide)
chain: CARPERKRRDAGNASASA
Consider B34, for which the “furin cleavage Z-score” value was 14.3 (active) (7.5 min), 14.2 (active) (15 min) and 10.6 (active) (30 min).

B35: FS-48 (peptide)
chain: CAKVHRQRRDAGNASASA
Turning to B35, the “furin cleavage Z-score” value runs as follows: (7.5 min) 6.48 (active); (15 min) 5.35 (active); (30 min) 4.45 (active).

B36: FS-491 (peptide)
chain: CARPERYRRHAGNASASA
For B36, the “furin cleavage Z-score” value (7.5 min) was 12.7 (active), the “furin cleavage Z-score” value (15 min) was 14.8 (active) and the “furin cleavage Z-score” value (30 min) is 11.1 (active).

B37: HC1912 (peptide)
chain: CATTPCSGEWAGNASASA
As for B37, the “furin cleavage Z-score” value is, setting by setting: (7.5 min) -1.69 (inactive); (15 min) -0.859 (inactive); (30 min) 0.0519 (inactive).

B38: HC1986 (peptide)
chain: CAMVCCSMSYAGNASASA
As to B38, the “furin cleavage Z-score” value is 0.714 (inactive) (7.5 min), 1.46 (15 min) and 0.242 (inactive) (30 min).

B39: HC817 (peptide)
chain: CAIICDECHSAGNASASA
Consider B39, for which the “furin cleavage Z-score” value was -0.464 (inactive) (7.5 min), -1.69 (inactive) (15 min) and -0.782 (inactive) (30 min).

B40: FS-1597 (peptide)
chain: CAKSRRARRDAGNASASA
Take B40: the “furin cleavage Z-score” value by setting is: (7.5 min) 7.96 (active); (15 min) 9.22 (active); (30 min) 7.04 (active).

B41: FS-544 (peptide)
chain: CAKDSRCDRDAGNASASA
Take B41: the “furin cleavage Z-score” value was -1.48 (inactive) (7.5 min), -1.29 (inactive) (15 min) and 0.34 (inactive) (30 min).

B42: HC565 (peptide)
chain: CAALDTEVAAAGNASASA
For the sequence B42, the “furin cleavage Z-score” value (7.5 min) turned out to be 1.05, the “furin cleavage Z-score” value (15 min) is 0.0294 (inactive) and the “furin cleavage Z-score” value (30 min) was -0.123 (inactive).

B43: FS-2281 (peptide)
chain: CARMARNVLKAGNASASA
Take B43: the “furin cleavage Z-score” value reads like this: (7.5 min) 2.27; (15 min) 2.22; (30 min) 4.88 (active).

B44: FS-2436 (peptide)
chain: CARPDRPVLKAGNASASA
As for B44, the “furin cleavage Z-score” value runs as follows: (7.5 min) -0.645 (inactive); (15 min) -0.376 (inactive); (30 min) -0.377 (inactive).

B45: FS-1909 (peptide)
chain: CARMAREVAAAGNASASA
In the case of B45, the “furin cleavage Z-score” value is, setting by setting: (7.5 min) 6.15 (active); (15 min) 4.78 (active); (30 min) 6.63 (active).

B46: FS-1724 (peptide)
chain: CARKFRDLLKAGNASASA
Turning to B46, the “furin cleavage Z-score” value was -0.828 (inactive) (7.5 min), -1.86 (inactive) (15 min) and 0.751 (inactive) (30 min).

B47: HC1070 (peptide)
chain: CAQLAAPGAAAGNASASA
Regarding B47, the “furin cleavage Z-score” value runs as follows: (7.5 min) -0.00694 (inactive); (15 min) -2.1 (inactive); (30 min) -1.59 (inactive).
